{"source": "PubChem BioAssay (NCI)", "key": {"[1]": {"assay": "NCI Yeast Anticancer Drug Screen. Data for the wt1 strain (AID 149);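 further: 0% = growth of vehicle-treated wt1 cultures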", "settings": "S. cerevisiae wt1 strain (SPY 50644) growth inhibition, active compounds read high", "how_it_was_run": "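Readout: yeast growth inhibition, normalised to vehicle controls, in the wt1 strain exposed to test compounds.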"}, "[2]": {"assay": "NCI Yeast Anticancer Drug Screen. Data for the rad50EPP+ strain (AID 151);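 further: 0% = growth of vehicle-treated control cultures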", "settings": "S. cerevisiae rad50 mutant strain, active compounds read high", "how_it_was_run": "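Exposing the rad50EPP+ strain to each compound, growth was compared with vehicle-only cultures to give inhibition.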"}, "[3]": {"assay": "NCI Yeast Anticancer Drug Screen. Data for the mgt1 strain (AID 153)", "settings": "S. cerevisiae mgt1 mutant growth inhibition, active compounds read high", "how_it_was_run": "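Genetically defined yeast (mgt1) treated with compound; inhibition of growth expressed against vehicle-treated controls.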"}, "[4]": {"assay": "NCI Yeast Anticancer Drug Screen. Data for the rad50 strain (AID 155);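 further: 0% = growth of vehicle-only cultures of the same strain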", "settings": "S. cerevisiae rad50 strain growth inhibition, active compounds read high", "how_it_was_run": "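Compounds were tested on a yeast strain with an engineered DNA damage repair alteration; the reported value is growth inhibition normalised to vehicle treatment.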"}, "[5]": {"assay": "NCI Yeast Anticancer Drug Screen. Data for the mec2-1 strain (AID 157)", "settings": "S. cerevisiae mec2-1 strain, active compounds read high", "how_it_was_run": "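Readout is yeast growth inhibition, normalised to vehicle-treated controls, in the mec2-1 strain exposed to compound.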"}, "[6]": {"assay": "NCI Yeast Anticancer Drug Screen. Data for the rad14 strain (AID 159);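 further: 0% = growth of vehicle-treated control cultures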", "settings": "S. cerevisiae rad14 strain growth inhibition, active compounds read high", "how_it_was_run": "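Compound-treated yeast with a defined DNA-repair lesion; growth inhibition normalised to vehicle-treated cultures.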"}, "[7]": {"assay": "NCI Yeast Anticancer Drug Screen. Data for the sgs1 mgt1 strain (AID 161);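 further: 0% = growth of cultures given vehicle only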", "settings": "S. cerevisiae sgs1 mgt1 strain, active compounds read high", "how_it_was_run": "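Compounds are added to genetically altered yeast, and growth is compared with cultures given vehicle alone to give percent inhibition.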"}, "[8]": {"assay": "NCI Yeast Anticancer Drug Screen. Data for the CLN2oe strain (AID 163);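 further: 0% = growth of vehicle-only control cultures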", "settings": "S. cerevisiae CLN2oe strain, active compounds read high", "how_it_was_run": "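Values reflect how much compound exposure reduced yeast growth, referenced to vehicle-exposed cells. Assay organism is a strain with a defined genetic change affecting cell-cycle control.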"}, "[9]": {"assay": "NCI Yeast Anticancer Drug Screen. Data for the cln2 rad14 strain (AID 165);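 further: 0% = growth equal to vehicle treated cultures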", "settings": "S. cerevisiae cln2 rad14 strain, active compounds read high", "how_it_was_run": "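Relative to vehicle controls, growth inhibition of compound-treated cln2 rad14 yeast was recorded.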"}, "[10]": {"assay": "NCI Yeast Anticancer Drug Screen. Data for the bub3 strain (AID 167)", "settings": "S. cerevisiae bub3 mutant strain, active compounds read high", "how_it_was_run": "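Growth of a checkpoint-deficient yeast mutant is measured after compound exposure. Values represent inhibition relative to vehicle.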"}, "[11]": {"assay": "NCI Yeast Anticancer Drug Screen. Data for the wt2 strain (AID 169);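 further: 0% = growth of vehicle-treated yeast cultures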", "settings": "S. cerevisiae wt2 strain growth inhibition, active compounds read high", "how_it_was_run": "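Values express reduction in yeast growth under compound treatment, referenced to vehicle-treated cells.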"}, "[12]": {"assay": "NCI Yeast Anticancer Drug Screen. Data for the mlh1 strain (AID 171);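 further: 0% = growth of vehicle-treated control cultures of the same strain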", "settings": "S. cerevisiae mlh1 strain growth inhibition, active compounds read high", "how_it_was_run": "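Steps: expose the defined-mutant yeast strain to compound; expose a parallel culture to vehicle; measure growth; express compound effect as inhibition relative to the vehicle culture.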"}, "[13]": {"assay": "NCI Yeast Anticancer Drug Screen. Data for the sgs1 strain (AID 173);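 further: 0% = growth of vehicle-only control cultures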", "settings": "S. cerevisiae sgs1 mutant, active compounds read high", "how_it_was_run": "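Treat defined-mutant yeast with compound; measure growth; calculate inhibition relative to vehicle-treated cells.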"}, "[14]": {"assay": "NCI Yeast Anticancer Drug Screen. Data for the mlh1 rad18 strain (AID 175)", "settings": "S. cerevisiae mlh1 rad18 strain growth inhibition, active compounds read high", "how_it_was_run": "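Test agents were incubated with a yeast strain of defined genotype (DNA damage repair defect). Inhibition of growth was derived by comparison with vehicle-exposed cultures.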"}, "[15]": {"assay": "NCI Yeast Anticancer Drug Screen. Data for the rad18 strain (AID 177)", "settings": "S. cerevisiae rad18 mutant growth inhibition, active compounds read high", "how_it_was_run": "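A genetically defined yeast mutant impaired in DNA damage repair was treated with test compounds, then its growth was measured against cultures receiving vehicle alone.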"}, "[16]": {"settings": "at 5.0 µM (retest, dose inferred, filed as 0.5)"}, "[17]": {"settings": "at 50.0 µM (retest, dose inferred, filed as 5.0)"}}, "note": "About 79,000 compounds went through this panel and 15% of them were active in at least one assay; those are over-represented in the sample as a whole. A number with no mark means an inactive call. Activity calls are given as the source filed them. No stated cut-off is given here; in the data, active means growth inhibition above about 70%; inactive means the rest.", "data": [{"smiles": "C#CC1=CC(=O)C(OC)=CC1=O", "values": [{"measurement": "growth inhibition", "setting": "[1]; at 1.2 µM", "value": -2, "unit": "%"}, {"measurement": "growth inhibition", "setting": "[1]; at 3.7 µM", "value": -1, "unit": "%"}, {"measurement": "growth inhibition", "setting": "[1]; at 11.0 µM", "value": 23, "unit": "%"}, {"measurement": "growth inhibition", "setting": "[1]; at 33.0 µM", "value": "90% (active)"}, {"measurement": "growth inhibition", "setting": "[1]; at 100.0 µM", "value": "98% (active)"}, {"measurement": "growth inhibition", "setting": "[2]; at 1.2 µM", "value": 9, "unit": "%"}, {"measurement": "growth inhibition", "setting": "[2]; at 3.7 µM", "value": 21, "unit": "%"}, {"measurement": "growth inhibition", "setting": "[2]; at 11.0 µM", "value": 43, "unit": "%"}, {"measurement": "growth inhibition", "setting": "[2]; at 33.0 µM", "value": "95% (active)"}, {"measurement": "growth inhibition", "setting": "[2]; at 100.0 µM", "value": "98% (active)"}, {"measurement": "growth inhibition", "setting": "[3]; at 1.2 µM", "value": 0, "unit": "%"}, {"measurement": "growth inhibition", "setting": "[3]; at 3.7 µM", "value": 11, "unit": "%"}, {"measurement": "growth inhibition", "setting": "[3]; at 11.0 µM", "value": 48, "unit": "%"}, {"measurement": "growth inhibition", "setting": "[3]; at 33.0 µM", "value": "99% (active)"}, {"measurement": "growth inhibition", "setting": "[3]; at 100.0 µM", "value": "99% (active)"}, {"measurement": "growth inhibition", "setting": "[4]; at 1.2 µM", "value": 14, "unit": "%"}, {"measurement": "growth inhibition", "setting": "[4]; at 3.7 µM", "value": 34, "unit": "%"}, {"measurement": "growth inhibition", "setting": "[4]; [16]", "value": 53, "unit": "%"}, {"measurement": "growth inhibition", "setting": "[4]; at 11.0 µM", "value": "94% (active)"}, {"measurement": "growth inhibition", "setting": "[4]; at 33.0 µM", "value": "98% (active)"}, {"measurement": "growth inhibition", "setting": "[4]; [17]", "value": "99% (active)"}, {"measurement": "growth inhibition", "setting": "[4]; at 50.0 µM", "value": 30.4, "unit": "%"}, {"measurement": "growth inhibition", "setting": "[4]; at 100.0 µM", "value": "98% (active)"}, {"measurement": "growth inhibition", "setting": "[5]; at 1.2 µM", "value": 0, "unit": "%"}, {"measurement": "growth inhibition", "setting": "[5]; at 3.7 µM", "value": 14, "unit": "%"}, {"measurement": "growth inhibition", "setting": "[5]; [16]", "value": 23, "unit": "%"}, {"measurement": "growth inhibition", "setting": "[5]; at 11.0 µM", "value": "89% (active)"}, {"measurement": "growth inhibition", "setting": "[5]; at 33.0 µM", "value": "99% (active)"}, {"measurement": "growth inhibition", "setting": "[5]; [17]", "value": "99% (active)"}, {"measurement": "growth inhibition", "setting": "[5]; at 50.0 µM", "value": 62, "unit": "%"}, {"measurement": "growth inhibition", "setting": "[5]; at 100.0 µM", "value": "99% (active)"}, {"measurement": "growth inhibition", "setting": "[6]; at 1.2 µM", "value": 12, "unit": "%"}, {"measurement": "growth inhibition", "setting": "[6]; at 3.7 µM", "value": 21, "unit": "%"}, {"measurement": "growth inhibition", "setting": "[6]; at 11.0 µM", "value": "82% (active)"}, {"measurement": "growth inhibition", "setting": "[6]; at 33.0 µM", "value": "99% (active)"}, {"measurement": "growth inhibition", "setting": "[6]; at 100.0 µM", "value": "99% (active)"}, {"measurement": "growth inhibition", "setting": "[7]; [16]", "value": 54, "unit": "%"}, {"measurement": "growth inhibition", "setting": "[7]; [17]", "value": "99% (active)"}, {"measurement": "growth inhibition", "setting": "[7]; at 50.0 µM", "value": 32.5, "unit": "%"}, {"measurement": "growth inhibition", "setting": "[8]; at 1.2 µM", "value": 2, "unit": "%"}, {"measurement": "growth inhibition", "setting": "[8]; at 3.7 µM", "value": 14, "unit": "%"}, {"measurement": "growth inhibition", "setting": "[8]; at 11.0 µM", "value": 29, "unit": "%"}, {"measurement": "growth inhibition", "setting": "[8]; at 33.0 µM", "value": "88% (active)"}, {"measurement": "growth inhibition", "setting": "[8]; at 100.0 µM", "value": "99% (active)"}, {"measurement": "growth inhibition", "setting": "[9]; [16]", "value": 39, "unit": "%"}, {"measurement": "growth inhibition", "setting": "[9]; [17]", "value": "99% (active)"}, {"measurement": "growth inhibition", "setting": "[9]; at 50.0 µM", "value": 47.4, "unit": "%"}, {"measurement": "growth inhibition", "setting": "[10]; at 1.2 µM", "value": -6, "unit": "%"}, {"measurement": "growth inhibition", "setting": "[10]; at 3.7 µM", "value": 0, "unit": "%"}, {"measurement": "growth inhibition", "setting": "[10]; [16]", "value": 21, "unit": "%"}, {"measurement": "growth inhibition", "setting": "[10]; at 11.0 µM", "value": "88% (active)"}, {"measurement": "growth inhibition", "setting": "[10]; at 33.0 µM", "value": "99% (active)"}, {"measurement": "growth inhibition", "setting": "[10]; [17]", "value": "99% (active)"}, {"measurement": "growth inhibition", "setting": "[10]; at 50.0 µM", "value": 65.2, "unit": "%"}, {"measurement": "growth inhibition", "setting": "[10]; at 100.0 µM", "value": "99% (active)"}, {"measurement": "growth inhibition", "setting": "[11]; at 1.2 µM", "value": -6, "unit": "%"}, {"measurement": "growth inhibition", "setting": "[11]; at 3.7 µM", "value": 2, "unit": "%"}, {"measurement": "growth inhibition", "setting": "[11]; at 11.0 µM", "value": 48, "unit": "%"}, {"measurement": "growth inhibition", "setting": "[11]; at 33.0 µM", "value": "97% (active)"}, {"measurement": "growth inhibition", "setting": "[11]; at 100.0 µM", "value": "99% (active)"}, {"measurement": "growth inhibition", "setting": "[12]; at 1.2 µM", "value": 3, "unit": "%"}, {"measurement": "growth inhibition", "setting": "[12]; at 3.7 µM", "value": 16, "unit": "%"}, {"measurement": "growth inhibition", "setting": "[12]; at 11.0 µM", "value": "96% (active)"}, {"measurement": "growth inhibition", "setting": "[12]; at 33.0 µM", "value": "99% (active)"}, {"measurement": "growth inhibition", "setting": "[12]; at 100.0 µM", "value": "99% (active)"}, {"measurement": "growth inhibition", "setting": "[13]; at 1.2 µM", "value": 11, "unit": "%"}, {"measurement": "growth inhibition", "setting": "[13]; at 3.7 µM", "value": 34, "unit": "%"}, {"measurement": "growth inhibition", "setting": "[13]; at 11.0 µM", "value": "98% (active)"}, {"measurement": "growth inhibition", "setting": "[13]; at 33.0 µM", "value": "100% (active)"}, {"measurement": "growth inhibition", "setting": "[13]; at 100.0 µM", "value": "99% (active)"}, {"measurement": "growth inhibition", "setting": "[14]; [16]", "value": "77% (active)"}, {"measurement": "growth inhibition", "setting": "[14]; [17]", "value": "99% (active)"}, {"measurement": "growth inhibition", "setting": "[14]; at 50.0 µM", "value": 66.2, "unit": "%"}, {"measurement": "growth inhibition", "setting": "[15]; at 1.2 µM", "value": 40, "unit": "%"}, {"measurement": "growth inhibition", "setting": "[15]; at 3.7 µM", "value": "83% (active)"}, {"measurement": "growth inhibition", "setting": "[15]; at 11.0 µM", "value": "96% (active)"}, {"measurement": "growth inhibition", "setting": "[15]; at 33.0 µM", "value": "99% (active)"}, {"measurement": "growth inhibition", "setting": "[15]; at 100.0 µM", "value": "99% (active)"}]}]}
